In article PMC5540273 (PLoS ONE, 2017):

system: CHEK2; conditions: concentration: 1 μM, replicates: in singlicate; n = 1
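Note: KINOMEscan kinase panel screen.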

Compound	%Inh
COc1cc2nccc(Nc3ccc(NC(=O)c4ccc(C)cc4)c(O)c3)c2cc1OC.Cl [GW440132]	11%
Nc1ncnc2[nH]c(-c3ccccc3)nc12 [AH5015]	0%
Cl.NC(=O)c1cccc(Nc2nccc(Nc3ccc(Oc4cccc(Cl)c4)c(Cl)c3)n2)c1 [GW659008]	0%
COC(=O)c1c(-c2ccccc2)c2cc(OC)ccc2c(=O)n1Cc1ccccc1	15%
CN(C)CCN(C)C(=O)c1cc(-c2ccncc2)c(-c2ccc(Cl)c(O)c2)o1.Cl.Cl [SB-710397]	12%
CS(=O)(=O)c1ccc(-c2c(-c3ncn[nH]3)sc(N3CCOCC3)c2C#N)cc1	5%
CC(=O)Nc1nc2cnc(Nc3cc(NC(=O)c4cccc(CCC#N)c4)ccc3C)nc2s1	0%
COc1ccc(Nc2nccc(NCCNC(=O)Nc3ccccc3F)n2)cc1 [GSK1379901]	0%
CN1C(=O)C(Nc2ccc(Cl)c(C(=O)O)c2)=C(c2ccc(Cl)cc2)C1=O [SB-404290]	0%
Cn1cncc1-c1ccc2ncnc(Nc3ccc(OCc4ccccc4)cc3)c2c1 [GW320571]	0%
COc1cc2ncn(-c3cc(OCC4CCCO4)c(C(N)=O)s3)c2cc1OC (centres unmarked) [GSK204607]	20%
COc1ccccc1-c1ccc2c(NC(=O)C3CC3)n[nH]c2n1 [SB-711239]	19%
CSc1nn2c(=O)cc(N3CCOCC3)nc2n1Cc1cccc(C(F)(F)F)c1C [GSK2363608]	0%
Cc1c(Cn2ccn3c(=O)cc(N4CCOCC4)nc23)cccc1C(F)(F)F [GSK2289044]	0%
Cc1ccc(NC(=O)Nc2cccc(Cl)c2)cc1-c1ccc(C(=O)Nc2ccncc2)cc1 [GSK1398468]	0%
Cl.Oc1ccc(-c2nc(-c3ccccc3)[nH]c2-c2ccncc2)cc1 [SB-428218]	0%
C[C@@H]1CCCCN1c1cc(-c2ccc3c(N)n[nH]c3c2)nc(N)n1 [GSK2258759]	12%
COC(=O)c1c(-c2ccccc2)c2cc(C(=O)O)ccc2c(=O)n1Cc1ccccc1	13%

Compound	%Inh
Cc1cccc(-c2nc(Nc3ccc4[nH]ncc4c3)c3ccccc3n2)n1 [GW857175]	0%
Nc1nc(-c2nccs2)c(-c2ccnc3ccccc23)s1 [GW693542]	0%
Cc1c(O)cccc1Nc1ccnc2ccc(C(F)(F)F)cc12.Cl [GW466413]	0%
O=C(Nc1ccc2c(c1)OCO2)NC1CCN(c2ccnc(Nc3ccc(F)cc3)n2)C1 (centres unmarked) [GSK1379724]	0%
Cc1ccccc1-n1cnc2c(N)ncnc21 [SKF-97510]	0%
Cc1ccc(C(=O)Nc2ccc(Nc3ccnc4cc(-c5ccccn5)ccc34)cc2O)cc1.Cl [GW440146]	4%
COc1ccc(Nc2nccc(-c3cccc(NC(=O)c4cc5cc(F)ccc5[nH]4)c3)n2)cc1 [GSK1229782]	37%
COc1cccc(-c2cc(-c3c[nH]nc3-c3ccccn3)ccn2)c1 [GW680338]	18%
Cc1cccc(-c2nc(-c3ccc(S(C)(=O)=O)cc3)sc2-c2ccnc(NCCc3ccccc3)c2)c1	0%
Clc1cc(Cl)cc(Nc2ccnc(Nc3cc(Cl)cc(Cl)c3)n2)c1 [GSK175726]	0%
O=C(Nc1n[nH]c2nc(-c3nccs3)c(Br)cc12)C1CC1 [SB-742251]	0%
O=C(Nc1n[nH]c2cc(-c3cccc(F)c3F)ccc12)C1CC1 [SB-733894]	0%
Cc1nnc(-c2ccc3occ(-c4ccc(S(C)=O)cc4)c3c2)[nH]1 (centres unmarked)	10%
Cc1cccc(-c2nc(C)cc(Nc3ccncc3)n2)n1 [GSK257997]	0%
NC(=O)c1nnc2ccccc2c1N	16%
O=c1cc(N2CCOCC2)nc2n(Cc3cccc(Cl)c3Cl)ccn12 [GSK2286295]	0%
CS(=O)(=O)c1ccc(-c2nc3n(c2-c2ccncc2)CCC3)cc1 [SKF-105942]	0%
COc1ccc(C2=C(Nc3cccc(C(=O)O)c3)C(=O)NC2=O)cc1 [SB-390765]	0%

system: CIT; conditions: concentration: 1 μM, replicates: in singlicate; n = 1

Compound	%Inh
COc1cc2nccc(Nc3ccc(NC(=O)c4ccc(C)cc4)c(O)c3)c2cc1OC.Cl [GW440132]	11%
Nc1ncnc2[nH]c(-c3ccccc3)nc12 [AH5015]	9%
Cl.NC(=O)c1cccc(Nc2nccc(Nc3ccc(Oc4cccc(Cl)c4)c(Cl)c3)n2)c1 [GW659008]	19%
COC(=O)c1c(-c2ccccc2)c2cc(OC)ccc2c(=O)n1Cc1ccccc1	6%
CN(C)CCN(C)C(=O)c1cc(-c2ccncc2)c(-c2ccc(Cl)c(O)c2)o1.Cl.Cl [SB-710397]	21%
CS(=O)(=O)c1ccc(-c2c(-c3ncn[nH]3)sc(N3CCOCC3)c2C#N)cc1	4%
CC(=O)Nc1nc2cnc(Nc3cc(NC(=O)c4cccc(CCC#N)c4)ccc3C)nc2s1	34%
COc1ccc(Nc2nccc(NCCNC(=O)Nc3ccccc3F)n2)cc1 [GSK1379901]	0%
CN1C(=O)C(Nc2ccc(Cl)c(C(=O)O)c2)=C(c2ccc(Cl)cc2)C1=O [SB-404290]	0%
Cn1cncc1-c1ccc2ncnc(Nc3ccc(OCc4ccccc4)cc3)c2c1 [GW320571]	6%
COc1cc2ncn(-c3cc(OCC4CCCO4)c(C(N)=O)s3)c2cc1OC (centres unmarked) [GSK204607]	12%
COc1ccccc1-c1ccc2c(NC(=O)C3CC3)n[nH]c2n1 [SB-711239]	22%
Cc1c(Cn2ccn3c(=O)cc(N4CCOCC4)nc23)cccc1C(F)(F)F [GSK2289044]	22%
Cc1ccc(NC(=O)Nc2cccc(Cl)c2)cc1-c1ccc(C(=O)Nc2ccncc2)cc1 [GSK1398468]	86%
Cl.Oc1ccc(-c2nc(-c3ccccc3)[nH]c2-c2ccncc2)cc1 [SB-428218]	0%
C[C@@H]1CCCCN1c1cc(-c2ccc3c(N)n[nH]c3c2)nc(N)n1 [GSK2258759]	36%
COC(=O)c1c(-c2ccccc2)c2cc(C(=O)O)ccc2c(=O)n1Cc1ccccc1	2%
Cc1cccc(-c2nc(Nc3ccc4[nH]ncc4c3)c3ccccc3n2)n1 [GW857175]	9%

Compound	%Inh
Nc1nc(-c2nccs2)c(-c2ccnc3ccccc23)s1 [GW693542]	44%
Cc1c(O)cccc1Nc1ccnc2ccc(C(F)(F)F)cc12.Cl [GW466413]	42%
O=C(Nc1ccc2c(c1)OCO2)NC1CCN(c2ccnc(Nc3ccc(F)cc3)n2)C1 (centres unmarked) [GSK1379724]	23%
Cc1ccccc1-n1cnc2c(N)ncnc21 [SKF-97510]	0%
Cc1ccc(C(=O)Nc2ccc(Nc3ccnc4cc(-c5ccccn5)ccc34)cc2O)cc1.Cl [GW440146]	2%
COc1ccc(Nc2nccc(-c3cccc(NC(=O)c4cc5cc(F)ccc5[nH]4)c3)n2)cc1 [GSK1229782]	44%
COc1cccc(-c2cc(-c3c[nH]nc3-c3ccccn3)ccn2)c1 [GW680338]	7%
Cc1cccc(-c2nc(-c3ccc(S(C)(=O)=O)cc3)sc2-c2ccnc(NCCc3ccccc3)c2)c1	0%
Clc1cc(Cl)cc(Nc2ccnc(Nc3cc(Cl)cc(Cl)c3)n2)c1 [GSK175726]	22%
O=C(Nc1n[nH]c2nc(-c3nccs3)c(Br)cc12)C1CC1 [SB-742251]	3%
O=C(Nc1n[nH]c2cc(-c3cccc(F)c3F)ccc12)C1CC1 [SB-733894]	6%
Cc1nnc(-c2ccc3occ(-c4ccc(S(C)=O)cc4)c3c2)[nH]1 (centres unmarked)	0%
Cc1cccc(-c2nc(C)cc(Nc3ccncc3)n2)n1 [GSK257997]	23%
NC(=O)c1nnc2ccccc2c1N	7%
O=c1cc(N2CCOCC2)nc2n(Cc3cccc(Cl)c3Cl)ccn12 [GSK2286295]	5%
CS(=O)(=O)c1ccc(-c2nc3n(c2-c2ccncc2)CCC3)cc1 [SKF-105942]	4%
COc1ccc(C2=C(Nc3cccc(C(=O)O)c3)C(=O)NC2=O)cc1 [SB-390765]	0%
